Several values for one entry are separate records, joined by “and”; a condition that tells them apart may be missing. Equal values may be shown once. Records with an inconclusive call do not appear. Activity calls are given as the source filed them.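 How the source made its calls, unless noted: active means normalized viability below 100% at a tested concentration; inactive means the rest.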

Experiment [1] is described as follows: liver-stage malaria parasite growth inhibition, primary screen, cell-based, HepG2, luciferase luminescence, HepG2 viability (AID 624349; in the data active means parasite load remaining mostly below about 12%, no sharp cut-off; inactive means mostly above about 10%;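 further: 100% = mean of DMSO negative control wells on the same plate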). As to conditions: P. berghei liver stage in HepG2, luciferase luminescence, concentration not given here; parasite load remaining: stronger effect = lower value; viability: measured here: HepG2 viability without parasites.
Experiment [2] in a line: growth inhibition of DIPG glioma cells, dose response, cell-based, SU-DIPG-XIII, MIPE4.0, CellTiter-Glo, qHTS (AID 1347061; cut-off not given, nearly all actives have AC50 up to about 37 µM;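 further: cells exposed to compound for 48 hours before readout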). The settings on record: SU-DIPG-XIII viability, CellTiter-Glo ATP luminescence.
A short description of experiment [3]: growth inhibition of DIPG glioma cells, dose response, cell-based, JHH-DIPG-1, MIPE4.0, CellTiter-Glo, qHTS (AID 1347062; cut-off not given, nearly all actives have AC50 up to about 27 µM;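 on AC50: cells exposed to compound for two days before readout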). The settings on record: JHH-DIPG-1 viability, CellTiter-Glo ATP luminescence. On the technique in general: In ATP-based viability assays light output follows the ATP content of the culture.
The nature of experiment [4]: growth inhibition of DIPG glioma cells, dose response, cell-based, SU-DIPG-IV, MIPE4.0, CellTiter-Glo, qHTS (AID 1347063; cut-off not given, nearly all actives have AC50 up to about 30 µM;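 further: compound exposure lasted 48 hours before the viability readout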). The settings on record: SU-DIPG-IV viability, CellTiter-Glo ATP luminescence.
Experiment [5] in a line: growth inhibition of DIPG glioma cells, dose response, cell-based, SU-DIPG-XIII, MIPE5.0, CellTiter-Glo, qHTS (AID 1347064; cut-off not given, nearly all actives have AC50 up to about 23 µM;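 on AC50: cells exposed to compound for 48 hours before the viability read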). The settings on record: SU-DIPG-XIII viability, CellTiter-Glo ATP luminescence.
A short description of experiment [6]: viability loss in pontine glioma line – cell-based, SU-DIPG-XXV, MIPE5.0, CellTiter-Glo, qHTS, dose response (AID 1347065; cut-off not given, nearly all actives have AC50 up to about 26 µM;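 further: cells exposed to compound for 48 hours before ATP readout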). The settings on record: CellTiter-Glo ATP luminescence.
Experiment [7] in a line: SU-DIPG-VI glioma cell viability, MIPE4.0 library, CellTiter-Glo luminescence, qHTS (AID 1347066; cut-off not given, nearly all actives have AC50 up to about 30 µM;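 further: cells exposed to compound for 48 hours before readout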). The settings on record: CellTiter-Glo ATP luminescence.
A short description of experiment [8]: JHH-DIPG-1 glioma cell viability, MIPE5.0 library, CellTiter-Glo luminescence, qHTS (AID 1347067; cut-off not given, nearly all actives have AC50 up to about 26 µM;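 further: cells exposed to compound for 48 hours before readout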). As to conditions: JHH-DIPG-1 glioma viability, CellTiter-Glo ATP luminescence.
The nature of experiment [9]: SU-DIPG-XXV glioma cell viability, MIPE5.0 library, qHTS (AID 1347068; cut-off not given, nearly all actives have IC50 up to about 30 µM). For orientation: Quantitative high-throughput screening tests each substance at several concentrations.
Experiment [10] in a line: sensitizers of A549 cells to miR-34 induction, primary screen, imaging, A549 dox-inducible miR-34, nuclei and caspase counts (AID 1347080;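 active means compounds whose cell count with miR-34 switched on is under 0.7 times the count with it off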). The settings on record: A549 miR-34 inducible, Hoechst nuclei count, 48 h.
A short description of experiment [11]: survival rescue of mitochondrial mutant cells in low glucose, primary screen, MELAS cybrids, Rieske KO mouse fibroblasts, CellTiter-Glo (AID 1508586;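 active means mean z-score across replicates of 1.96 or higher in either the MELAS or the Rieske mutant cell line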;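 further: z relative to plate mean and SD of compound and empty wells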).
In experiment [12] the target is NAD(+) hydrolase SARM1 (Homo sapiens) (UniProt Q6SZW1). In words: SARM1 TIR NADase inhibitors, cell lysate, NAD-Glo luminescence (AID 1508614;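 active means compound whose remaining NAD level is above about 45 nM, limit read from the data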). As to conditions: SAM-TIR HEK293T lysate NADase, at 1 µM, stronger effect = higher value.
Experiment [13] addresses Mitogen-activated protein kinase 7 (Homo sapiens) (UniProt Q13164). As to the kind of experiment: ERK5 transactivation activators in reporter cells, primary screen, cell-based, HTS (AID 1508626;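 active means luciferase signal above three times the same-plate solvent-only control wells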;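 further: luciferase driven by Gal4-ERK5 fusion binding five Gal4 sites before minimal TATA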). As to conditions: HeLa Gal4-ERK5 transactivation, 18 h, at 5 µM, stronger effect = higher value.
Experiment [14] is described as follows: viability rescue of complex I mutant cybrids, primary screen, cell-based, galactose medium, ATP luminescence (AID 1645843;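 active means z-score of at least 1.8 in each of two replicates, scored against plate mean and spread of sample wells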;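 further: positive z means more ATP and so rescue of galactose-driven cybrid death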). The settings on record: complex I mutant cybrid cells, 72 h, stronger effect = higher value.
The nature of experiment [15]: growth inhibition of DIPG glioma cells, dose response, cell-based, SU-DIPG-XVII, MIPE5.0, CellTiter-Glo, qHTS (AID 1347060; cut-off not given, nearly all actives have AC50 up to about 26 µM;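 further: cells exposed to compound for 48 hours before viability readout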). As to conditions: SU-DIPG-XVII viability, CellTiter-Glo ATP luminescence.
The nature of experiment [16]: modifiers of HSF1 nuclear foci, imaging, Selleck Cancer Library (AID 1347162; in the data active means plate-normalised HSF1 focus index below about 0.46). The settings on record: human cells, at 10 µM; SSMD: measured here: HSF1 foci SSMD mean; cell count: measured here: cell number; plate-normalised HSF1 focus index: stronger effect = lower value.
Experiment [17] is described as follows: ovarian cancer cell viability with rucaparib, profiling panel, oncology-focused library, rucaparib conditional (AID 1508598). The settings on record: patient-derived ovarian cancer cells, CellTiter-Glo viability, 144 h, stronger effect = lower value.

NAD(+) hydrolase SARM1 (Homo sapiens), sequence (Q6SZW1 whole entry, looked up, the tested form may be a part): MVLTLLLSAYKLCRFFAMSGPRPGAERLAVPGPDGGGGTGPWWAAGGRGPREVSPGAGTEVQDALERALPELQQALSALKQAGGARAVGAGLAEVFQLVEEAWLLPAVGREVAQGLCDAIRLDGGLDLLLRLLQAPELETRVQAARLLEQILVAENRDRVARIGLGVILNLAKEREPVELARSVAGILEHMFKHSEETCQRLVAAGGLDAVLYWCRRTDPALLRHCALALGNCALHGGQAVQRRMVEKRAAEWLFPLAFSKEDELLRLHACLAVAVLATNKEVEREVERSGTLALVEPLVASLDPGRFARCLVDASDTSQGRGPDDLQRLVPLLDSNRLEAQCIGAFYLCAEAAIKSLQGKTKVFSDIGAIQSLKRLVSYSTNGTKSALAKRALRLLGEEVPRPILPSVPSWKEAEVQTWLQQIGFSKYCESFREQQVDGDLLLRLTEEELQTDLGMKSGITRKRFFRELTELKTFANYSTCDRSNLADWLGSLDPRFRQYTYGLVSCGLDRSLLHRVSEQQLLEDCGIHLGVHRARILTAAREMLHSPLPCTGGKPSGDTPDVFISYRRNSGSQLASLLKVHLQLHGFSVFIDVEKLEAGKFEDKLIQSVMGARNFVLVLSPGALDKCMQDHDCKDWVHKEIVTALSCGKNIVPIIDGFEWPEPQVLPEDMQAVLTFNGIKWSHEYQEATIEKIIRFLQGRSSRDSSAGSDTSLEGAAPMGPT
Mitogen-activated protein kinase 7 (Homo sapiens), sequence (Q13164 whole entry, looked up, the tested form may be a part): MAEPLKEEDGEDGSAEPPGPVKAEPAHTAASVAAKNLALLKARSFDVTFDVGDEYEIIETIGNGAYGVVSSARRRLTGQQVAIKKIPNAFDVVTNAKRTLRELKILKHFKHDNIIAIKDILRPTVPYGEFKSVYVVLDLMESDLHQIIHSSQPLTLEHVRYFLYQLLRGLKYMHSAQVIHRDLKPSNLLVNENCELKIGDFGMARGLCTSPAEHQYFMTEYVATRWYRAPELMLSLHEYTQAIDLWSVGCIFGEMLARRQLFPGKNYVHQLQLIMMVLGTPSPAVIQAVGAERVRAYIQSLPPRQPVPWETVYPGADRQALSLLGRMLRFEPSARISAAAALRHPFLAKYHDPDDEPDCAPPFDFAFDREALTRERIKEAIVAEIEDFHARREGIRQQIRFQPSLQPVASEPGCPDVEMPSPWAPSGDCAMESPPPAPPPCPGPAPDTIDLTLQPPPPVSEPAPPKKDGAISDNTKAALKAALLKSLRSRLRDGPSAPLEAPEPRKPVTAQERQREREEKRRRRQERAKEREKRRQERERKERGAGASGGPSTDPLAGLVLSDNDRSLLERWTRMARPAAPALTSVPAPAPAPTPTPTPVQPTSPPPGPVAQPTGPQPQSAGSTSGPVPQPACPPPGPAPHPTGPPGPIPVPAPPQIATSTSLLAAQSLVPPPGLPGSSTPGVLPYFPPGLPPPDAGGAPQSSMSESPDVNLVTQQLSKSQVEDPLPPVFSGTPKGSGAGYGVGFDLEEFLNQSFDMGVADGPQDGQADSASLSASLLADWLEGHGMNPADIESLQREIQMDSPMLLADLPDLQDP

Take `CCOC(=O)C1=C[C@@H](OC(CC)CC)[C@H](NC(C)=O)[C@@H](N)C1`: the parasite load remaining in experiment [1] was 175% (inactive) and 21.5% (inactive). Further, the viability (as a rule, a read-out of living cells in per cent, often relative to untreated cells) in [1] was 83.1% and 67.5%. Further, the result in experiment [2], in experiment [3], in experiment [4], in [5], in experiment [6] and in experiment [7] was inactive. The compound was called inactive in [8] and in [9]. Also, the fold change in experiment [10] (stronger effect = lower value, cell number ratio, induced over uninduced) was 0.9 (inactive); in experiment [10] (measured here: relative caspase fold change +Dox/-Dox) it was 1.08. In addition, the cell count in experiment [10] (measured here: total cells with miR-34 induction, stronger effect = lower value) stood at 9340; in experiment [10] (measured here: total cells without miR-34 induction) it was 10400. The z-score in experiment [11] (MELAS cybrid survival, CellTiter-Glo 48 h, stronger effect = higher value) was 0.348 (inactive); in [11] (Rieske KO mouse fibroblast survival, CellTiter-Glo 72 h), -0.618; in experiment [14], 0.705 (inactive). The remaining NAD in experiment [12] was 10 nM (inactive). For the same compound, in experiment [13], the luciferase signal is 56 AU (inactive).
`CNC(=O)[C@@H](NC(=O)[C@H](CC(C)C)[C@H](O)C(=O)NO)C(C)(C)C`: the concentration at half-maximal activity (AC50) (in general, the concentration at which the activity in the assay is half-maximal) in experiment [15] was 18.6 µM (active). Also, the compound was classed as inactive in experiment [9]. For the same compound, in experiment [16], the SSMD came out at 3.3, the cell count was 6770 and the plate-normalised HSF1 focus index was 1.2 (inactive).
For the compound `CCOc1cc2ncc(C#N)c(Nc3ccc(F)c(Cl)c3)c2cc1NC(=O)/C=C/CN(C)C`, the compound was classed as inactive in [2]. For the same compound, the AC50 was 7.43 µM (active) in experiment [3]; 0.833 µM (active) in [4]; 5.9 µM (active) in experiment [5]; 934 nM (active) in [6]; 9.34 µM (active) in experiment [8]. The SSMD in experiment [16] is 3.17. The cell count in experiment [16] is 7120. The plate-normalised HSF1 focus index in experiment [16] was 1.19 (inactive). Moreover, the viability in experiment [17] (at 0.000305 µM, OCI-C5x cells, with rucaparib 10 µM, 100% = cells with rucaparib alone) was 117% (inactive); in [17] (at 0.000305 µM, OCI-C5x cells, without rucaparib), 129% (inactive); in experiment [17] (at 0.000305 µM, OCI-P5x cells, with rucaparib 20 µM, 100% = cells with rucaparib alone) it was 106% (inactive); in experiment [17] (at 0.000305 µM, OCI-P5x cells, without rucaparib) it was 117% (inactive); in experiment [17] (at 0.00122 µM, OCI-C5x cells, with rucaparib 10 µM, 100% = cells with rucaparib alone) it was 115% (inactive); in experiment [17] (at 0.00122 µM, OCI-C5x cells, without rucaparib) it was 115% (inactive). Also, the viability in experiment [17] (at 0.00122 µM, OCI-P5x cells, with rucaparib 20 µM, 100% = cells with rucaparib alone) was 105% (inactive); in experiment [17] (at 0.00122 µM, OCI-P5x cells, without rucaparib) it was 119% (inactive); in [17] (at 0.00488 µM, OCI-C5x cells, with rucaparib 10 µM, 100% = cells with rucaparib alone) it was 105% (inactive); in experiment [17] (at 0.00488 µM, OCI-C5x cells, without rucaparib), 126% (inactive); in experiment [17] (at 0.00488 µM, OCI-P5x cells, with rucaparib 20 µM, 100% = cells with rucaparib alone), 112% (inactive); in experiment [17] (at 0.00488 µM, OCI-P5x cells, without rucaparib), 121% (inactive). The viability was 104% (inactive) in experiment [17] (at 0.0195 µM, OCI-C5x cells, with rucaparib 10 µM, 100% = cells with rucaparib alone); 122% (inactive) in [17] (at 0.0195 µM, OCI-C5x cells, without rucaparib); 67.4% (active) in [17] (at 0.0195 µM, OCI-P5x cells, with rucaparib 20 µM, 100% = cells with rucaparib alone); 81.4% (active) in experiment [17] (at 0.0195 µM, OCI-P5x cells, without rucaparib); 89.4% (active) in experiment [17] (at 0.0781 µM, OCI-C5x cells, with rucaparib 10 µM, 100% = cells with rucaparib alone); 103% (inactive) in [17] (at 0.0781 µM, OCI-C5x cells, without rucaparib). Moreover, the viability in experiment [17] (at 0.0781 µM, OCI-P5x cells, with rucaparib 20 µM, 100% = cells with rucaparib alone) is 104% (inactive); in [17] (at 0.0781 µM, OCI-P5x cells, without rucaparib), 117% (inactive); in experiment [17] (at 0.313 µM, OCI-C5x cells, with rucaparib 10 µM, 100% = cells with rucaparib alone) it was 33.8% (active); in [17] (at 0.313 µM, OCI-C5x cells, without rucaparib), 83.6% (active); in experiment [17] (at 0.313 µM, OCI-P5x cells, with rucaparib 20 µM, 100% = cells with rucaparib alone), 87.8% (active); in experiment [17] (at 0.313 µM, OCI-P5x cells, without rucaparib), 103% (inactive). For the same compound, the viability in experiment [17] (at 1.25 µM, OCI-C5x cells, with rucaparib 10 µM, 100% = cells with rucaparib alone) is 17.6% (active); in [17] (at 1.25 µM, OCI-C5x cells, without rucaparib) it was 47.6% (active); in experiment [17] (at 1.25 µM, OCI-P5x cells, with rucaparib 20 µM, 100% = cells with rucaparib alone), 66.1% (active); in experiment [17] (at 1.25 µM, OCI-P5x cells, without rucaparib) it was 91.8% (active); in experiment [17] (at 5 µM, OCI-C5x cells, with rucaparib 10 µM, 100% = cells with rucaparib alone), 1.66% (active); in experiment [17] (at 5 µM, OCI-C5x cells, without rucaparib) it was 3.35% (active). In addition, the viability in experiment [17] (at 5 µM, OCI-P5x cells, with rucaparib 20 µM, 100% = cells with rucaparib alone) was 1.19% (active); in [17] (at 5 µM, OCI-P5x cells, without rucaparib), 1.58% (active).
For the compound `CCCCN1CCC(CNC(=O)c2c3n(c4ccccc24)CCCO3)CC1`, the AC50 was 6.62 µM (active) in experiment [2] and 16.6 µM (active) in experiment [4]. Moreover, in experiment [3], the outcome was inactive.
As to `O=C(O)c1ccc(-c2cc3cccnc3c(-c3ccc4nonc4c3)n2)cc1`, the result in experiment [2] was inactive. The AC50 in experiment [3] is 20.9 µM (active); in experiment [4], 26.4 µM (active).

The record behind these values is PubChem BioAssay.
